# Screens deposited in PubChem by National Center for Advancing Translational Sciences (NCATS).
# D1 antagonist: human D1 dopamine receptor antagonism; P21728; HEK293 TREx D1 cells, calcium flux, dopamine EC80; hits give low values; activity change, negative = inhibition, % at 10 µM; 360,000 tested, 3.2% active; in the data active = activity change below about -30%; also: % is scaled to controls: 0 for no effect and ±100 for the full control effect
# Target sequence (P21728 whole entry, looked up): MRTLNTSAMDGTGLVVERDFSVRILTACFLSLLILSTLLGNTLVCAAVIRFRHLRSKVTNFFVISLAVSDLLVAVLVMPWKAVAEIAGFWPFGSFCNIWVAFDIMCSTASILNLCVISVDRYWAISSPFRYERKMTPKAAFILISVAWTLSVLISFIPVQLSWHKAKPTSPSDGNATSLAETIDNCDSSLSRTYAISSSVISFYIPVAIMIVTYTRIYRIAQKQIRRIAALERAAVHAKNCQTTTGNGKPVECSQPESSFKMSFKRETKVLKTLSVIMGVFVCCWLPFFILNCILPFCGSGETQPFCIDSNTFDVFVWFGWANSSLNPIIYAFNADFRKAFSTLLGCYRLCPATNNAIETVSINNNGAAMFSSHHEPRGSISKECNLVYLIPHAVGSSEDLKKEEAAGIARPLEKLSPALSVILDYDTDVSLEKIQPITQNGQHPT
#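 Calcium flux readout: force-coupled, inducible Hek293 Trex D1 line, cells induced overnight at 30 C with tetracycline, dye-loaded 30–90 min at RT. Antagonism scored against EC80 dopamine challenge given 180 s after compound.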
# D1 PAM: enhances dopamine response at the human D1 receptor; P21728; HEK293 TREx D1 cells, calcium flux, dopamine EC20 potentiation; potentiation, % at 10 µM; 360,000 tested, 0.036% active; in the data active = potentiation above about 30%; also: 0% is about no effect
# D1 agonist: activates the human D1 dopamine receptor; P21728; HEK293 T-REx D1 cells, calcium flux, agonist mode; activation, % at 2 µM; 360,000 tested, 1% active; AID 504660; also: 0% is about no effect
#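 Tetracycline-induced HEK293 TREx D1 cells, force-coupled to calcium signalling, were dye-loaded with a no-wash calcium kit. Compound was pin-added after a 10 s baseline. Fluorescence was read kinetically at 1 cycle/s for 180 s, with calcium rises flagged as agonism.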
# TRHR enhancer: allosteric enhancers of human TRH receptor; TRHR cells, fluo-8 calcium fluorescence, EC20 TRH enhancement; enhancement, % at 2 µM; 360,000 tested, 0.66% active; in the data active = enhancement above about 30%; also: 0% is about no effect
#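 Enhancer read-out: after compound pinning and an initial kinetic agonist-mode read, an EC20 of TRH (10 nM final) was injected and fluo-8 calcium signal (Ex 480/Em 530) followed at 1 s/cycle for 100 cycles in TRHR-expressing cells.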
# TRHR agonist: TRH receptor (human) agonism; activation, % at 2 µM; 360,000 tested, 0.18% active; TRHR cells, calcium flux fluo-8, FDSS agonist mode; also: 0% is about no effect
#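 TRHR-expressing cells loaded with fluo-8 calcium dye; 23 nL library compound pin-transferred, kinetic FDSS fluorescence (Ex 480/Em 530) recorded about 180 s for agonist-induced calcium release, before a 10 nM TRH EC20 addition for potentiator mode.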
# * hit, by the source's call; . = no result shown. Compounds with a hit are over-represented: about 4.6% of the library has one in this group of screens. Rule as the data show it, unless noted: active = activation above about 30%; inactive = the rest.
SMILES,D1 antagonist,D1 PAM,D1 agonist,TRHR enhancer,TRHR agonist
O=C(NCc1ccccc1)C1=C[C@H](c2ccc(Br)cc2)C[C@H](OCc2ccc(CO)cc2)O1,2,-3,32*,-6,-1
Cc1cc(C(=O)N/N=C/c2c(C)[nH]c3ccccc23)n[nH]1,-20,1,3,1,-1
Cc1nonc1NC(=O)CSc1nc2c(C)cccc2cc1C#N,-8,-5,43*,1,17
CCCc1cc(=O)[nH]c(SCC(=O)Nc2nc3ccc(OCC)cc3s2)n1,4,6,1,2,0
Cc1ccc(S(=O)(=O)Cc2ccc(C(=O)N3CCC(C(N)=O)CC3)o2)cc1,6,3,2,36*,0
CCOc1cc(C(=O)Nc2ccc([N+](=O)[O-])cn2)cc(OCC)c1OCC,-51*,-5,4,-3,0
N/C(=N\N=C/c1ccc(F)cc1)N/N=C\c1ccc(F)cc1,-59*,-10,11,5,-1
Cc1ccn2c(-c3csc(NCc4ccccc4)n3)c(C)nc2c1,-33*,-17,8,-5,0
COc1ccc(NC(=O)CN(C)C(=O)c2cc(-c3cccs3)nn2-c2ccccc2)cc1,12,-9,1,-6,0
CCN1CCOC(=O)C1CC(=O)Nc1ccc(C(C)=O)cc1 (stereo unspecified),-4,2,1,1,-4
O=C1CC(c2ccccc2Cl)CC(O)=C1C=NCCCO (stereo unspecified),15,-10,2,34*,0
CC1(C)Cc2cccc(C(=O)Nc3ccncc3)c2O1,6,-3,4,4,0
CC(=O)c1ccc(C(=O)Nc2nnc(-c3ccc(Cl)cc3)o2)cc1,-32*,-9,0,2,-1
CCOc1ccc(S(=O)(=O)N(CC)CC(=O)NCc2ccco2)cc1C,-15,-3,0,2,0
CC(C)CNS(=O)(=O)c1ccc(OCC(=O)NCC2CCCO2)c(Cl)c1 (stereo unspecified),-36*,-2,2,-1,0
COC(=O)/C=c1/s/c(=C(\C#N)C(=O)NCc2ccco2)n(-c2ccccc2)c1=O,-33*,-2,1,-2,1
O=C(CCCCCCC(=O)c1ccccc1)c1ccccc1,-32*,-1,2,-10,0
COc1cccc(CN2CCc3ccc(NC(=O)CCc4ccc(C)cc4)cc3C2)c1O,-31*,3,2,7,0
CC(Sc1nnnn1C)C(=O)Nc1ccccc1 (stereo unspecified),-11,0,2,-1,0
CCOC(=O)c1ccc(COC(=O)CCc2nc3ccccc3[nH]c2=O)o1,8,-5,0,28,1
Cc1cccc(CC(=O)NCCc2sc3nc(-c4ccc(F)cc4)nn3c2C)c1,.,-4,11,5,-1
COc1cccc(-n2c(COc3ccccc3C)nnc2SCC(=O)O)c1,-32*,-4,0,3,-1
O=C(CN1C(=O)/C(=C\c2ccccc2Cl)Sc2ccccc21)NCCCN1CCOCC1,-1,-9,17,-4,2
O=C(Nc1ccc(Cl)cc1Cl)c1cc(S(=O)(=O)N2CCCCCC2)ccc1F,-1,0,-3,-2,0
CCN(c1ccccc1)S(=O)(=O)c1cccc(C(=O)NCc2ccncc2)c1,7,-10,5,31*,0
Cc1ccc(-c2nnn(CC(=O)N3C(C)CCCC3C)n2)cc1 (stereo unspecified),-26,0,2,0,0
CCC(C(=O)OCC(=O)NC(=O)c1ccccc1)c1ccccc1 (stereo unspecified),-10,-5,70*,-2,-1
CC(C)CCOP(=O)(c1ccc(N(C)C)cc1)C(Nc1ccccc1)c1ccc(N(C)C)cc1 (stereo unspecified),12,2,0,0,-1
Cc1ccccc1CN1c2ccccc2-c2nc(SCC(=O)c3ccccc3)ncc2S1(=O)=O,-38*,2,2,0,0
Cn1nc(C(F)(F)F)c(CO)c1Sc1ccc(F)cc1,12,1,1,30*,0
